Shown are actives, neighbours in structure and some others; about 3.6% of the full set was active somewhere.
SARS 3CLpro inh: SARS-CoV 3CLpro protease inhibition; P0C6X7; recombinant SARS-CoV 3CLpro, quenched FRET peptide cleavage; inhibition, % at 6 µM; 290,000 compounds, 0.14% hits; AID 1706; in the data active = inhibition above about 12%
BoNT-F LC inh: blocks Botulinum neurotoxin F light chain protease. inhibition, % at 10 µM. Multiplex microsphere protease cleavage assay, flow cytometry. 360,000 compounds, 0.22% hits; in the data active = inhibition above about 35%, passing the limit was not always enough; inconclusive = no clear call, values can overlap the other calls
BoNT A protease: BoNT A light chain protease inhibition; 360,000 compounds, 0.17% hits; inhibition, % at 10 µM; multiplex microsphere protease substrate cleavage, flow cytometry
Bead autofluor: flagged as autofluorescent in microsphere protease counterscreen. compound autofluorescence counterscreen, microsphere flow cytometry; stronger effect = higher value. fluorescence intensity (no concentration beside the values). 360,000 compounds, 3.1% hits; in the data active = fluorescence intensity above about 16000; inconclusive = no clear call, values can overlap the other calls
BJeLR lethal: kills HRASV12-expressing BJeLR cells; BJeLR (HRASV12) viability, CellTiter-Glo ATP luminescence, 48 h; 300,000 compounds, 0.17% hits; inhibition, % (test concentration not listed); in the data active = inhibition above about 50%; inconclusive = no clear call, values can overlap the other calls
Anthrax LF prot: inhibitors of Bacillus anthracis lethal factor protease; P15917; multiplex microsphere protease cleavage assay, LF; inhibition, % at 10 µM; 360,000 compounds, 0.12% hits; AID 588501
Hits are given with their value; 0 = inactive; ? = inconclusive; - = no result shown. Rule as the data show it, unless noted: active = inhibition above about 30%; inconclusive = no clear call, values can overlap the other calls; inactive = below that.

SMILES | SARS 3CLpro inh | BoNT-F LC inh | BoNT A protease | Bead autofluor | BJeLR lethal | Anthrax LF prot
O=C(COc1ccccc1)Nc1ccc(Cl)cc1Cl | 0 | - | - | - | 0 | -
CCc1ccc(N2CN(CCc3ccccc3)CNC2=S)cc1 | 0 | 0 | 0 | 0 | 0 | ?
O=C(Nc1ccccc1)Nc1ccccc1C(=O)NCCCN1CCOCC1 | 0 | ? | ? | 0 | 0 | 0
CCC(CC)COC(=O)C(C#N)c1nc2ccccc2nc1N1CCN(CC)CC1 (configuration not stated) | 0 | 0 | 0 | 21646 | 0 | 0
CC(C)(C)C1(c2ccccc2)NC(=O)N(CC(=O)N2CCOCC2)C1=O (configuration not stated) | 0 | 0 | ? | 19617 | 0 | 0
COc1cc(NS(=O)(=O)c2ccc(NC(=O)c3ccco3)cc2)nc(OC)n1 | 0 | 0 | 0 | 17434 | 0 | 0
O=C(NCc1nnc(SCC(=O)N2CCN(c3ccccc3)CC2)o1)c1c(F)cccc1Cl | 0 | 0 | 0 | 0 | 0 | 0
Cc1ccc(NC(=O)c2cccc(S(=O)(=O)N(C)c3ccccc3)c2)cc1S(=O)(=O)N1CCOCC1 | 0 | 0 | 0 | 0 | 0 | 0
COc1ccccc1NC(=O)N1CCN(c2ccc3nnc(-c4ccc(F)cc4)n3n2)CC1 | 0 | 0 | 0 | 0 | 0 | 0
CC(C)OC(=O)c1c(NC(=O)CCn2nnc3ccccc32)sc2c1CCCC2 | 0 | 0 | ? | 20341 | 0 | 0
COc1cccc(-n2nnc3c(=O)n(Cc4ccccc4F)cnc32)c1 | 0 | 0 | 0 | 21710 | 0 | 0
COC(=O)c1ccc(NC(=O)Cc2ccccc2)cc1 | 0 | 0 | 0 | 0 | 0 | 0
COc1ccccc1NC(=O)CN(C)S(=O)(=O)c1cc(C)ccc1OC | 0 | 0 | 0 | 16552 | 0 | 0
O=C(c1ccc(Cl)c(Cl)c1)c1cc(-c2ccccn2)c(N2CCOCC2)s1 | 0 | 0 | 0 | 0 | 0 | 0
COc1cccc(N2CCN(Cc3cccnc3)CC2)c1 | 0 | 0 | 0 | 20710 | 0 | 0
COc1ccc(NC(=O)N2CCCC2)cc1OC | 0 | 0 | 0 | 0 | 0 | 0
COc1ccccc1NC(=O)c1ccc2nc(C)c(C)nc2c1 | 0 | 0 | 0 | 0 | 0 | 0
CS(=O)(=O)Nc1ccc(OCc2ccccc2)cc1 | 0 | 0 | 0 | 24301 | 0 | 0
COc1ccc(C(=O)Nc2ccc3c(c2)nc(CCNC(C)=O)n3C)cc1 | 0 | 0 | 0 | 20535 | 0 | 0
O=C(Nc1ccncc1)Nc1ccc(F)cc1F | 0 | 0 | 0 | 23331 | 0 | 0
COc1ccc(OC)c(C2C3CN(C(C)C)CC=C3C(C#N)=C(N)C2(C#N)C#N)c1 (configuration not stated) | 0 | 0 | 0 | 0 | 0 | 0
Cc1ccc(S(=O)(=O)NC(=O)NCc2ccco2)cc1 | - | 0 | 0 | 0 | - | 0
Cc1c(OCc2nn[nH]n2)ccc2c3c(c(=O)oc12)CCC(C)C3 (configuration not stated) | 0 | 0 | ? | 22299 | 0 | 0
N#C/C(=C\c1ccc2c(c1)OCCO2)C(=O)Nc1nccs1 | 0 | 0 | 0 | 0 | 0 | 0
COc1ccc(-c2cc(=O)oc3cc(OCc4nn[nH]n4)ccc23)cc1 | 0 | 0 | 0 | 16695 | 0 | 0
SMILES | SARS 3CLpro inh | BoNT-F LC inh | BoNT A protease | Bead autofluor | BJeLR lethal | Anthrax LF prot
Cc1ccc(-n2c(Cn3nc(C(F)F)cc3C(F)F)n[nH]c2=S)cc1 | 0 | 0 | 0 | 22572 | 0 | 0
CC(=O)N(CCC1(C(C)C)CCOC(C)(C)C1)Cc1ccco1 (configuration not stated) | 0 | 0 | ? | 19564 | 0 | 0
NC(=O)c1nn(-c2ccc(Cl)cc2Cl)c(=O)cc1O | 0 | 0 | 0 | 0 | 0 | 0
CCOCCCNC(=O)c1c[nH]c2cc(OC)ccc2c1=O | 0 | 0 | 0 | 0 | 0 | 0
O=C(O)C1C2C=CC(C2)C1C(=O)NC1CCN(Cc2ccccc2)CC1 (configuration not stated) | 0 | 0 | ? | 20434 | 0 | 0
CC1=C(C(=O)OC(C)C)C(c2cccnc2)C2=C(CCCC2=O)N1 (configuration not stated) | 0 | 0 | 0 | 0 | 0 | 0
COc1ccccc1-n1c([S-])c(C(=O)Nc2ccccc2C(F)(F)F)[n+]2ccc(C(=O)NCCO)cc12 | 0 | 0 | 36 | 0 | 0 | 0
Cc1ccn(CCSCC(=O)O)n1 | 0 | 0 | ? | 22249 | 0 | 0
OCc1ccccc1NC(=S)Nc1cccnc1 | 0 | 0 | 0 | 25402 | 0 | 0
COc1ccc2c(c1)C1NC(=S)NC(C)(O2)C1C(=O)Nc1ccc(C)cc1C (configuration not stated) | 0 | 39.6 | 0 | 0 | 0 | 0
Cc1nn(-c2ccccc2)c2c1C(c1cccs1)C(C#N)=C(N)O2 (configuration not stated) | 0 | 0 | 0 | 0 | 0 | 0

Bioassay records (PubChem BioAssay)
